In all, about 410,000 compounds went through this assay and about 5,000 (1.2%) were called active. Not shown: some 13% with an inconclusive outcome. Calls follow the shape of the dose curve; as a rule, active = well fitted inhibition curve with a large enough effect; inconclusive = small, poorly fitted or top-dose-only effect; inactive = no such curve, though single readings can be large or run the other way. For the sample, actives were picked, then their nearest neighbours and some compounds at random.
Assay: qHTS for Inhibitors of TGF-b; also: nearly all actives have a fitted effect of over 65% in size
Settings: HepG2 CAGA-GFP TGF-b/SMAD3 reporter, GFP fluorescence, 18 h, TGF-beta stimulated, 500 pg/mL final; series mostly up to 46.1 µM; activity, negative = inhibition: at the top concentration
Source text: TGF-b is a main component in the TGF-b signaling pathway which plays diverse roles in cellular and development pathways. TGF-b is the mediated by the transcription factors Smads. Although the Smad-dependent pathway is the primary canonical TGF-b signaling node, TGF-b1 can also activate alternative signaling pathways, including those involving MAPK (ERK, JNK and p38). This interaction may mediate or enhance Smad-dependent responses, or can exert Smad-independent effects. The complexity of this signaling cascade allows the TGF-b superfamily to perform unique, overlapping or redundant functions. We believe that targeting the TGF-beta pathway at the Smad-transcription factor level may eliminate the consequences of disrupting the entire pathway and offer specificity without affecting other signaling pathways. Smad3 is the primary transducer of TGF-b's signals and Smad3 regulates many functions attributed to TGF-b signaling. We hypothesize that Smad3 inhibitors will selectively eliminate Smad3-specific TGF-beta signals without undesired off-target effects. We aim to identify Smad3-small molecule antagonists using a quantitative high throughput screening (qHTS) approach.
A high-throughput assay was developed to screen the NIH Molecular Libraries Small Molecule Repository (MLSMR). This is a cell based assay, where TGF-b is tagged with GFP. A counterscreen is run that looks at cytotoxicity (please see summary AID).
MH087449NIH Chemical Genomics Center [NCGC]
NIH Molecular Libraries Probe Centers Network [MLPCN]
Assay Submitter (PI): Sushil Rane, National Institute of […]
Suspensions of trypsinized HEPG2 CAGA-GFP cells were dispensed into white, tissue culture-treated, solid 1536-well plates at 5uL/well (1000 cells/well final concentration) in DMEM medium supplemented with 1% FBS. Plates were incubated at 37 degrees C for 2 hours, after which 23 nL of compounds or DMSO were delivered to each well using a pin tool. One uL of recombinant TGF-beta in DMEM (1% FBS) was then dispensed (500 pg/mL final concentration), and plates were incubated at 37 degrees C for 18 hours. The plates were measured on an Acumen eX3 Explorer plate reader for GFP fluorescence (ex488/em500-530). GFP values were calculated by determining the mean GFP fluorescence of individual cells, and compiling these values for each well to determine a total well GFP signal. The %Activity was determined from the corrected fluorescence values. A titration of the known TGF-B inhibitor SB431542 was included to monitor plate performance, while unstimulated HEPG2 (-TGF-B) control wells were used to normalize %Activity of identified inhibitors; unstimulated wells corresponded to 100%Activity (full inhibition), while stimulated cell controls (+DMSO) were used to normalize 0%Activity (no inhibition).
Concentration-response curves were fitted to the signals arising from the resulting fluorescence. The concentration-effect curves were then classified based on curve quality (r2), response magnitude and degree of measured activity, and compounds were subsequently categorized based on their curve class.
Potency is read from the fitted curve at half-maximal effect.

activity, negative = inhibition, inactive:
COc1cc2[nH]c(C)c(CCN3CCN(c4ccccc4)CC3)c2cc1OC -37.4%, CCOC(=O)c1cnc2c(C)cc(C)cc2c1Nc1ccc(N2CCOCC2)cc1 -6.96%, CCS(=O)(=O)Nc1cccc(-c2cc(-c3ccccc3)c3cc(C)ccc3n2)c1 0%, COC(=O)c1cc(C(=O)N(Cc2ccccc2)c2ccccn2)cc([N+](=O)[O-])c1 6.92%, CCN(CC)CCNC(=O)c1cc2c(=O)oc3ccc(C)cc3c2s1 -1.4%, COc1cccc(Nc2nc3ccccc3c3nncn23)c1 -9.39%, Cc1ccccc1S(=O)(=O)N1[C@@H](c2cccc(Cl)c2)C(C(=O)OC(C)(C)C)=CC[C@H]1c1ccc(Cl)cc1 -4.34%, Cc1cn(C)c(CC(=O)NCc2ccc(Cl)cc2)c1C(=O)O 10.5%, CC(=O)Nc1ccc(C=Cc2ccc([N+](=O)[O-])cc2)cc1 -0.331%, CN(C)c1ccc(/C=c2\[nH]c(=O)/c(=C/c3ccc(N(C)C)cc3)[nH]c2=O)cc1 9.71%, COc1ccc(OC)c(NC(=O)C2CCN(S(=O)(=O)c3ccc(C)cc3)CC2)c1 -3.47%, CCc1ccc(NC(=O)c2nn(-c3ccc(C)cc3)c(=O)n(C)c2=O)cc1 -14.4%, CC(=O)c1ccc(NC(=O)CSc2nnc(NC(=O)Nc3ccccc3)s2)cc1 -0.835%, Cc1cccc(CC(=O)Nc2cccc(-c3cn4cccnc4n3)c2)c1 -7.3%, CCOc1cccc2sc(N3CCN(C(=O)C4CC4)CC3)nc12 0.888%, O=C(CNS(=O)(=O)c1cccc(C(F)(F)F)c1)Nc1ccccc1F -15.6%, Cc1cccc(N2CCN(C(=O)c3oc(=O)c4ccccc4c3-c3ccccc3)CC2)c1C 0%, CCOc1cc(C2C(C(=O)Nc3ccc(OC)cc3)=C(C)Nc3nc(SC)nn32)ccc1O (stereo unspecified) 0.0326%, O=C(Nc1cccc2cccnc12)C(F)(F)F -0.477%, O=C(NCCN1CCOCC1)c1ccc2c(c1)N(Cc1cccc(Cl)c1)C(=O)c1ccccc1S2(=O)=O -13.7%, COc1ccc(CCNCc2c(C(=O)O)c(C)n(Cc3cccc(C)c3)c2C)cc1OC 5.3%, Cc1cccc(NC(=O)Cn2cc(S(=O)(=O)Cc3ccccc3Cl)c3ccccc32)c1 0%, CNCCCOc1cc2nc(N3CCCN(C)CC3)nc(NC3CCN(C)CC3)c2cc1OC 22%, Cc1cc(OCC(=O)Nc2ncn[nH]2)c(C)c(C)c1Br 2.13%, c1ccc(CNCc2ccc(CNCc3ccccc3)cc2)cc1 3.53%, O=C(CCS(=O)(=O)c1ccccc1)Nc1nc2c(s1)CCCC2 -22.5%, Cc1ccccc1CNC(=O)C(=O)NCC(c1cccs1)S(=O)(=O)c1cccs1 (stereo unspecified) 4.69%, Cc1cccc(C(=O)NC(=S)N(C)C2CCCCC2)c1 0%, O=C(NCCc1ccc(Cl)cc1)c1ccc2nc(CCc3ccccc3)oc2c1 9.09%, CCc1ccc(-n2nc(C)c3c(C)cc(=O)n(CC(=O)Nc4ccc(F)cc4C)c32)cc1 -2.8%, O=C(NNC(=O)C(O)c1ccccc1)NC1CCCCC1 (stereo unspecified) 20.3%, COc1cc(Br)cc2cc(S(=O)(=O)c3ccccc3)c(=O)oc12 -2.14%, Cc1cccc(-n2ncc(C(=O)N3CCc4ccccc4C3)c2C2CCN(C(=O)OC(C)(C)C)CC2)c1 2.06%, Cc1ccc(NC(=O)c2cccnc2C(=O)Nc2ccc(C)cc2)cc1 -10.9%, Cc1nnc(SC(C(=O)c2ccccc2)c2ccccc2)[nH]c1=O (stereo unspecified) 1.93%, CCOC(=O)c1c(NC(=O)c2cc(CC)on2)sc(C(C)=O)c1C 8.3%

Potency, active:
Cc1ccc(S(=O)(=O)/N=C2\C=C(NS(=O)(=O)c3ccc(C)cc3)C(=O)c3ccccc32)cc1 11.2 µM, S=C(Nc1ccc(Br)cc1)NC1CCN(Cc2ccccc2)CC1 10 µM, c1ccc2cc3c(NCCN4CCOCC4)ccnc3cc2c1 3.98 µM, Cc1ccccc1C(CC(=O)c1cccs1)C(C#N)C#N (stereo unspecified) 20 µM, Cc1ccc(Cl)cc1N(C)C(=O)Cn1nc(Cc2cccnc2)c2ccccc2c1=O 12.6 µM, Cc1ccc(NC(=O)c2nc(S(=O)(=O)Cc3cccc(C)c3)ncc2Cl)cc1 3.16 µM, Cc1cccc2sc(N(CCCN(C)C)C(=O)CCS(=O)(=O)c3ccccc3)nc12 3.16 µM, COc1ccc2nc(N3CCN(C(=O)c4ccc([N+](=O)[O-])o4)CC3)sc2c1 10 µM, Cc1ccc(Cl)cc1N(C)C(=O)C1CCCN(c2ncnc3onc(-c4ccc(F)cc4)c23)C1 (stereo unspecified) 11.2 µM, COc1ccc(C(=O)NCC(=O)N/N=C/c2ccc([N+](=O)[O-])s2)cc1OC 11.2 µM

— PubChem BioAssay AID588855 (National Center for Advancing Translational Sciences (NCATS), 2011)
